# Rows were chosen to be rich in hits. Some 7.8% of all compounds tested hit in one or more screens of this group.
# MARV entry inh: Marburg virus entry inhibition; Marburg virus pseudotyped entry inhibition, cell reporter; Potency, µM (top dose mostly 37.8 µM), without a hit: at the top dose activity change, negative = inhibition, actives largely listed as inhibitors; 300,000 tested, 1.8% active; AID 540276; calls by dose curve; tested in HEK293 cells; note: potency is the fitted concentration of half-maximal effect
# Vaccinia mCherry: vaccinia inhibition (mCherry reporter); Vaccinia virus mCherry reporter infection, fluorescence; Potency, µM (highest dose often 36.5 µM), for inactives: at the highest dose activity change, negative = inhibition, actives largely listed as inhibitors; 310,000 tested, 0.63% active; AID 720579; calls by dose curve; tested in A549 cells; note: potency is the fitted concentration of half-maximal effect; nearly all actives have a fitted effect of over 35% in size
# HCV inhibitor: HCV inhibition; Potency, µM (titrated, usually from 41.8 µM), for inactives: top-dose activity change, negative = inhibition, usual class: inhibitors; 340,000 tested, 3.4% active; Huh7.5.1 HCVcc-Cre infection, luciferase reporter, 44 h; active = well fitted inhibition curve with a large enough effect; inconclusive = small, poorly fitted or top-dose-only effect, or another doubt; inactive = no such curve, though single readings can be large or run the other way; note: potency is the fitted concentration of half-maximal effect
#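 Infectious HCV cell culture screen: compound-treated cells (1,000/well, pre-plated 4 h) are infected with HCVcc-Cre at roughly 0.5 moi and grown 44 h. Infection is quantified by luciferase signal after 15 min substrate incubation at room temperature.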
# Lassa entry inh: blocks Lassa virus binding to or entry into cells. Lassa virus pseudotype entry inhibition, cell reporter. 300,000 tested, 1.2% active. Potency, µM (doses to about 37.9 µM), for the others: top-dose activity change, negative = inhibition, actives largely listed as inhibitors; calls by dose curve; tested in HEK293 cells; note: potency is the fitted concentration of half-maximal effect; nearly all actives have a fitted effect of over 50% in size
# Vaccinia Venus: inhibitors of vaccinia virus (Venus reporter). Vaccinia virus Venus reporter expression, fluorescence. Potency, µM (series often up to 36.5 µM), without a hit: at the top dose activity change, negative = inhibition, hits mostly inhibitors. 330,000 tested, 0.46% active; calls by dose curve; tested in A549 cells; note: potency is the fitted concentration of half-maximal effect; nearly all actives have a fitted effect of over 30% in size
# HCMV inh: blocks human cytomegalovirus replication. HFF cells, HCMV-luciferase reporter, 72 h; active compounds read low. activity change, negative = inhibition, % at 57.5 µM. 410,000 tested, 4.5% active. AID 1259415; in the data active = activity change below about -60%; inconclusive = no clear call, values can overlap the other calls; inactive = above about -39%
#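 Compounds were evaluated in HFFs infected with an HCMV luciferase reporter virus (MOI 1 PFU/cell). Luciferase in lysates collected 72 h post infection served as the replication measure.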
# * hit, by the source's call; i = inactive; ? = inconclusive; . = no result given; ! = a repeat was not active; [ ] = remark or other dose. % is set by controls: 0 for no effect and ±100 for the full control effect.
SMILES,MARV entry inh,Vaccinia mCherry,HCV inhibitor,Lassa entry inh,Vaccinia Venus,HCMV inh
CCOC(=O)c1cccc(NC(=O)CC2C(=O)N(c3ccc(OC)cc3)C(=O)N2C2CCCC2)c1 (stereo unspecified),.,-16%,.,-13%[46.1 µM],-17%,22
C[C@H](O)c1n(C)c(Cl)c[n+]1C,9%,.,.,.,.,.
Cc1cccc(NC(=S)NC(C)(C)CC(C)(C)C)c1,?,-25%,-24%,-14%[46.1 µM],-16%,-65*
COC(=O)Nc1ccc2ccc3c(NC(=O)OC)ccc4ccc1c2c43,2%,-17%,13µM*,-2%,-19%,-23
CN(Cc1cccc(F)c1)CC(O)COCc1ccccc1Cl (stereo unspecified),9%[46.1 µM],-7%,10%,-5%[46.1 µM],1%,12
CC1=C(c2ccc(C)c(C)c2)S(=O)(=O)N=C1N1CCC(C(=O)Nc2cccc(F)c2)CC1,.,-15%,.,-21%[46.1 µM],-17%,-25
O=C(NCc1cccs1)c1nc2c(nnn2Cc2ccccc2Cl)c(=O)[nH]1,?,?,5µM*,11µM*,7.1µM*,-102*
COc1ccc(NC(=O)CSc2nc(C)cs2)c(OC)c1,.,.,-21%,.,.,-23
Cc1ccc(Cn2c(=O)n(Cc3ccccc3Cl)c(=O)c3cccnc32)cc1,10%[46.1 µM],-14%,.,.,1%,12
CNC(=O)c1ccsc1NC(=O)c1sc2ccccc2c1Cl,?,8%,11µM*,2%,-4%,149
O=C(CCN1C(=O)/C(=C\c2ccccc2F)SC1=S)N1CCOCC1,.,?,.,.,13µM*,2
Cc1ccc(CSCc2nc3ccccc3[nH]2)cc1,?,-16%,?,?,-20%,?
COCC(C)NC(=O)CSc1nc(-c2ccccc2)c(-c2ccccc2)o1 (stereo unspecified),?,-5%,?,?,-17%,-67*
C=CCNC(=O)Cc1c(OC)ccc2cc(Br)ccc12,-27%[46.1 µM],-21%,10µM*,.,-25%,-32
CCOc1ccc(-c2cnc(NCc3cccc4ccccc34)n2CCOC)cc1,?,?,10µM*,?,?,25
Cc1nc(C)c(CC(=O)N2CCOc3ccc(CN4CCN(c5ccccn5)CC4)cc3C2)s1,.,?,.,.,-27%,.
COc1ccc(N(C(=O)c2snc(C(N)=O)c2N)C(C(=O)NCc2ccc(F)cc2)c2ccc(O)cc2)cc1 (stereo unspecified),?,-6%,?,2.8µM*,6%,-22
CSc1nc(NC(C)C)nc(NC(C)C)n1,-3%,-2%,16%,8%,-20%,21
CC(Oc1ccccc1)C(=O)Nc1ccc(NC(=O)c2ccccc2)cc1 (stereo unspecified),-7%,i,.,26%,-1%,14
COc1cc(CNc2ccc(C(=O)O)cc2)cc(Br)c1OCC(=O)NC(C)(C)C,2%,-12%,12%,11%,-11%,-13
C=C1[C@@H](O)CN(Cc2ccc(OC)cc2)S1(=O)=O,.,?,.,.,28µM*,.
Cc1ccc(CNC(=O)CN2CCCN(Cc3ccc(F)cc3)S2(=O)=O)cc1,.,-9%,.,11µM*,-2%,0
CCOc1ccc(NC(=O)CN(c2ccc(Cl)cc2C)S(=O)(=O)c2ccccc2)cc1,?,?,.,?,?,-69*
CCN(CC)c1ccc(CNS(=O)(=O)c2cc3c(cc2C)NC(=O)CO3)cc1,.,-5%,.,-2%[46.1 µM],-3%,0
COc1ccc2c3c(c(=O)oc2c1)[C@H]1O[C@](c2ccsc2)(Cc2cc(C#N)ccc21)O3,-14%[14.2 µM],.,.,.,.,.
SMILES,MARV entry inh,Vaccinia mCherry,HCV inhibitor,Lassa entry inh,Vaccinia Venus,HCMV inh
CC(=O)NC1=NC(=O)/C(=C/c2cn(C(C)=O)nc2-c2ccccc2)S1,.,.,-3%,.,.,?
COc1ccc2cc(C(C)C(=O)Nc3cccc(S(=O)(=O)N(C)C)c3)ccc2c1 (stereo unspecified),?,-22%,25µM*,?,?,-29
O=C(Nc1ccc([N+](=O)[O-])cc1)c1cccc([N+](=O)[O-])c1,.,i,.,.,-3%,7
COCC(=O)Nc1cc(Cl)ccc1C,16%[46.1 µM],-11%,-3%,16%,0%,-31
Cc1nnc(N2C(=O)c3oc4ccccc4c(=O)c3C2c2cccc(OCCC(C)C)c2)s1 (stereo unspecified),?,-12%,.,1%[46.1 µM],-3%,-3
CN(Cc1cccc(Cl)c1Cl)C(=O)c1ccccc1SCC(=O)N1CCCC1,?,-23%,22µM*,-23%,-19%,-5
CCCCn1c2c(c(=N)c3c1CCC3)CCC2,?,.,?,?,?,-89*
CCCN(C(=O)c1cc(S(=O)(=O)N2CCc3ccccc32)cn1C)c1ccc(OCC)cc1,.,-14%,.,17%[46.1 µM],-12%,-75*
N#C[C@@H](C(=O)NC1CCCCC1)c1nc2ccccc2nc1N1CCN(c2ccccc2F)CC1,-15%[46.1 µM],.,.,.,.,.
CC1(C)CC(C)(c2ccc(O)cc2O)N(c2ccc3ccccc3c2)C(=S)N1 (stereo unspecified),-9%[46.1 µM],.,10µM*,-4%,?,-15
CC(=O)N1CCc2c(sc(NC(=O)c3ccc([N+](=O)[O-])o3)c2C#N)C1,.,.,-8%,.,.,-98*

# High-throughput results deposited in PubChem BioAssay by National Center for Advancing Translational Sciences (NCATS).
